From PubChem BioAssay
A number with no mark means an inactive call. How the calls were made is not given here.

test system: Aerobactin synthetase IucA (Klebsiella pneumoniae, hypervirulent); assay: IucA enzyme inhibition, biochemical, LOPAC library, absorbance readout (AID 1346212); conditions: IucA enzyme assay, absorbance (OD) readout; hits give low values;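 tested at 8 µM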;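 further: 100% = no compound wells and 0% = no enzyme wells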

Row | SMILES | remaining activity [%]
1 | O=C1Cc2c([nH]c3ccc(Br)cc23)-c2ccccc2N1 | 125
2 | NCCCC(N)(C(=O)O)C(F)F (stereo not drawn) | 121
3 | OC[C@H]1O[C@@H](n2cnc3c(N[C@H]4CC5CCC4C5)ncnc32)[C@H](O)[C@@H]1O (stereo partly drawn) | 99.3
4 | N=c1c[n+](N2CCOCC2)[n-]o1 | 108
5 | CCCC(=O)NCCc1c2n(c3ccc(OC)cc13)CCCc1ccccc1-2 | 116
6 | O=Nc1c(-c2c(O)[nH]c3cc(Br)ccc23)[nH]c2ccccc12 | 113
7 | COc1ccccc1N1CCN(CCN(C(=O)c2ccc(I)cc2)c2ccccn2)CC1 | 122
8 | Cc1ccc(OC[C@H](O)[C@H](C)NC(C)C)c2c1CCC2 | 101
9 | FC(F)(F)c1cc(CO[C@H]2CCCN[C@H]2c2ccccc2)cc(C(F)(F)F)c1 | 107
10 | CCCCCN(CCCCC)C(=O)C(CCC(=O)O)NC(=O)c1ccc(Cl)c(Cl)c1 (stereo not drawn) | 110
11 | COc1ccc2c(c1)c(CC(=O)O)c(C)n2Cc1ccc(Cl)cc1 | 99.3
12 | CC(C)C[C@H](NC(=O)[C@H]1O[C@@H]1C(=O)O)C(=O)NCCCCN=C(N)N | 115
13 | CN1CCN(c2nc3cc(C(F)(F)F)ccc3n3cccc23)CC1 | 94.3
14 | O=c1cc(O)cc(/C=C/c2ccc(O)c(O)c2)o1 | 93.8
15 | N[C@H](C(=O)O)[C@H]1C[C@@H]1C(=O)O | 93.8
16 | CN1CCc2cccc3c2[C@H]1Cc1ccc(O)c(O)c1-3 | 107
17 | CSc1nc(N)c2ncn([C@@H]3O[C@H](COP(=O)(O)OP(=O)(O)OP(=O)(O)O)[C@H](O)C3O)c2n1 (stereo partly drawn) | 109
18 | CNC(=O)[C@H]1O[C@@H](n2cnc3c(NCc4cccc(I)c4)nc(Cl)nc32)[C@H](O)[C@@H]1O | 103
19 | CCCn1c(=O)[nH]c(=O)c2[nH]cnc21 | 103
20 | c1cc(CN2CCCCC2)cc(OCCCNc2nc3ccccc3s2)c1 | 101
21 | O=c1ccc2c(OCCCCc3ccccc3)c3ccoc3cc2o1 | 123
22 | CC(C)N(CCC(=O)c1ccc2ccccc2c1)Cc1ccccc1 | 112
23 | CN(C)CC[C@@H](c1ccc(Br)cc1)c1ccccn1 | 88.6
